From PubChem BioAssay (NCI)
About 79,000 compounds went through this panel and 15% of them were active in at least one assay; those are over-represented in the sample as a whole. A number with no mark means an inactive call. Activity calls are given as the source filed them. No stated cut-off is given here; in the data, active means growth inhibition above about 70%; inactive means the rest.

Tests used:
[1] = NCI Yeast Anticancer Drug Screen. Data for the rad50 strain (AID 155);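 further: 0% = growth of vehicle-only cultures of the same strain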; conditions: S. cerevisiae rad50 strain growth inhibition; at 50.0 µM; stronger effect = higher value
Outline: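 A DNA repair-deficient yeast mutant serves as the test organism; compound-induced growth inhibition is calculated against vehicle-treated cells.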

[2] = NCI Yeast Anticancer Drug Screen. Data for the mec2-1 strain (AID 157); conditions: S. cerevisiae mec2-1 strain, at 50.0 µM, stronger effect = higher value
Outline: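 Strain: mec2-1 (DNA repair/cell cycle alteration). Compound exposure, then growth measured; inhibition expressed relative to vehicle.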

[3] = NCI Yeast Anticancer Drug Screen. Data for the sgs1 mgt1 strain (AID 161);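 further: 0% = growth of cultures given vehicle only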; conditions: S. cerevisiae sgs1 mgt1 strain, at 50.0 µM, stronger effect = higher value
Outline: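 Genetically altered yeast, compound exposure, growth inhibition relative to vehicle.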

[4] = NCI Yeast Anticancer Drug Screen. Data for the cln2 rad14 strain (AID 165);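 further: 0% = growth equal to vehicle treated cultures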; conditions: S. cerevisiae cln2 rad14 strain, at 50.0 µM, stronger effect = higher value
Outline: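 Compounds are applied to the cln2 rad14 yeast strain, and growth is then compared with that of vehicle-treated cultures to give inhibition.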

[5] = NCI Yeast Anticancer Drug Screen. Data for the bub3 strain (AID 167); conditions: S. cerevisiae bub3 mutant strain, at 50.0 µM, stronger effect = higher value
Outline: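 Inhibition values come from growth of compound-treated mutant yeast normalised to vehicle-treated controls.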

[6] = NCI Yeast Anticancer Drug Screen. Data for the mlh1 rad18 strain (AID 175); conditions: S. cerevisiae mlh1 rad18 strain growth inhibition; at 50.0 µM; stronger effect = higher value
Outline: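 Read-out is yeast growth inhibition, calculated against vehicle-only controls. The compound was applied to a strain engineered with DNA damage repair alterations.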

Row | SMILES | growth inhibition [1] | growth inhibition [2] | growth inhibition [3] | growth inhibition [4] | growth inhibition [5] | growth inhibition [6]
1 | CN(C)CC(O)c1ccc(Cl)c2ccccc12 (centres undefined) | 3.95% | -20.9% | -31.9% | -30.1% | -8.7% | 1.75%
2 | COc1ccc(C2=C(N)c3cc(OC)ccc3C2=O)cc1 | 41.1% | 12.3% | 33% | -0.3% | 32.1% | -24.8%
3 | COc1ccc2cc(C(=O)CCC(=O)O)ccc2c1 | 2.7% | -35% | -16.4% | -21.3% | -38.5% | 0.25%
4 | NC(=O)N/N=C/c1cccc(O)c1O | 6% | -6.2% | -24.7% | -10.2% | -2.9% | 5.75%
5 | CN(C)C(=N/O)/C(=N\O)N(C)C | -5.05% | -25% | -23.1% | -6.35% | -23.8% | -0.2%
6 | Cc1cc(N(CCC#N)CCC#N)ccc1/C=C(\NC(=O)/C=C/c1ccccc1)C(=O)N=[N+]=[N-] | -30.4% | -31.9% | -44.9% | -19.4% | -21.1% | -7.2%
7 | Cc1cccc(NC(=O)C(C)C)c1 | 24.3% | 19.4% | 11.8% | -2.35% | -43.9% | -33%
8 | CC(=O)OC1CC(c2ccccc2)=NO1 (centres undefined) | -12.8% | -21.5% | -8.6% | -21.9% | -10.8% | -12.4%
9 | CC1C2CC(CC2O)C1(C)C (centres undefined) | 11.3% | 16.6% | 18.1% | 24.4% | 6.3% | 15.9%
10 | O=C(c1ccccc1)C(C(c1ccc(Cl)cc1)N1CCOCC1)N1CCOCC1 (centres undefined) | 5.15% | 2.75% | 16.8% | 19.9% | 10.7% | 7.65%
11 | NNC(=S)N/N=C(\CCCC(=O)NCCc1ccccc1)CC(=O)c1ccccc1 | -3.6% | 12.8% | -21.3% | 18.1% | 8.15% | 8.8%
12 | CCCCc1c[nH]c(=O)[nH]c1=O | 4.55% | 5.05% | -8.4% | -34.6% | -12.6% | 5.7%
13 | [N-]=[N+]=NCN1C(=O)C2C3C=CC(C2C1=O)C1C2C(=O)N(CN=[N+]=[N-])C(=O)C2C31 (centres undefined) | -3.2% | -4.1% | -39.4% | 4.4% | -25.8% | -42.1%
14 | Cc1ccc(N(C(=O)Nc2ccccc2)C2=NCC(C)S2)cc1C (centres undefined) | -29.5% | -17.9% | -37.4% | 2.5% | 39.3% | -39.6%
15 | Cc1cc(=O)c2c(ccc3c(=O)cc(C)[nH]c32)[nH]1 | -56.8% | -21.2% | -14.3% | -52.2% | -3.1% | 3.25%
16 | CNC(=O)CNC(=O)C(Cc1ccc(NC(=O)CCCCC(C)=O)cc1)NC(=O)C(CCC(=O)OCc1ccccc1)NC(=O)OC(C)(C)C (centres undefined) | -19.6% | -23.6% | -26.1% | 0% | -30.1% | -17.1%
17 | COc1cc2ccccc2cc1CO | -4.15% | -4.2% | -3.8% | -16.1% | -22.8% | -0.45%
18 | CSC(=Nc1ccc([N+](=O)[O-])cc1C#N)NC(=O)c1ccccc1 | -28.2% | -19.9% | -29.1% | -15.1% | -16.8% | 9.55%
19 | N#C/C(=C\c1ccc(F)cc1)C(=O)O | 13.2% | 0.8% | -7.9% | 4.2% | 8.5% | 18.4%
20 | COc1ccc(C(C#N)N2CCCN(C(C#N)c3ccc(OC)cc3)C2c2ccccc2)cc1 (centres undefined) | -2.1% | 2.95% | -9.05% | -0.2% | -0.1% | 7.1%

Row | SMILES | growth inhibition [1] | growth inhibition [2] | growth inhibition [3] | growth inhibition [4] | growth inhibition [5] | growth inhibition [6]
21 | CC(C)[C@@H]1NC(=O)[C@@H]2N=C(O[C@H]2C)[C@H](C(C)C)NC(=O)C2N=C1O[C@H]2C | 11% | 4.75% | 2.15% | 9.45% | 10.3% | -34.1%
22 | O=C(COc1ccc(Cl)cc1)N(c1ccccc1)C1CCCCC1 | 95.9% (active) | 98.3% (active) | 97.5% (active) | 96.2% (active) | 95.2% (active) | 96.9% (active)
23 | O=C(O)CCSCc1ccc(I)cc1 | 35.1% | 35.5% | 54% | 34.2% | 47.6% | 37.3%
24 | O=C(C(=O)c1cccc(Cl)c1)c1ccccc1 | 21.4% | 24.6% | 5% | 2.85% | -15.2% | -5.45%
25 | OC(CCN1CCC2CCC(C2)C1)(c1ccccc1)c1ccc(Cl)cc1 (centres undefined) | -4.55% | -16.1% | 14% | -26.5% | 4.4% | -17.2%
26 | CC12CCC(CC1=O)C2(C)CCC(N)=O (centres undefined) | -1.55% | -12% | 18.2% | -11.7% | -17.9% | -8.8%
27 | O=[N+]([O-])c1ccc(/C=C/[P+](c2ccccc2)(c2ccccc2)c2ccccc2)o1 | 94.2% (active) | 97.5% (active) | 89.5% (active) | 83.5% (active) | 95.8% (active) | 93.7% (active)
28 | CNC(=O)c1ccc[n+](CC(=O)NCc2ccccc2)c1 | -1.8% | -11.3% | -15.8% | -2.25% | -1.5% | -15.6%
29 | CC1(C)C2CCC3CC(CCC#N)CCC3C21C#N (centres undefined) | -32.2% | -11.2% | -8.8% | -34.5% | -37.8% | -23.1%
30 | FC1(F)C2(OCCO2)C(F)(F)C12OCCO2 | -1.6% | -5.25% | -1.8% | -1.1% | -8.5% | -4.8%
31 | CCOc1c(N=Nc2ccc(OC)cc2)c(C)nn1C(N)=S | -12.5% | -1.5% | 2.85% | -48.7% | 9.75% | 15.2%
32 | S=C(Nc1cccc2ccccc12)N1CCCCC1 | 51.7% | 39% | 50.7% | 18.1% | 61% | 35.7%
33 | O=S(=O)(O)SCC1=NCCN1 | 17.9% | -5.1% | -3.55% | -34.9% | 11.2% | 9.85%
34 | CC(C)CN1CC(C)C(=O)NC1=O (centres undefined) | 1.4% | -3.4% | -2.45% | 3.85% | 1% | 5.4%
35 | N#CN1CC[C@@H]2CC3(CCC2C1)OCCO3 (some centres undefined) | 17.6% | 4.3% | 0.3% | -4.45% | -18.4% | 1.5%
36 | O=[N+]([O-])c1nccn1CCCNc1c2ccccc2nc2ccccc12 | 25.1% | 7.95% | 27.8% | 23.1% | 6.5% | 17.9%
37 | COc1cccc(CC2C(=O)N=C(NC(C)=O)N2C)c1OC(C)=O (centres undefined) | -35% | -7.4% | -23.6% | -11.7% | -5.65% | -31.2%
38 | COC(=O)c1nn(-c2ccccc2)c(=O)cc1N=[N+]=[N-] | -31% | -5.2% | -39.2% | -12.8% | -14.2% | -54.4%
39 | COc1ccc(Cl)cc1Cl | 6.8% | -6.45% | -98% | 14.2% | 14.1% | 26.6%
